# The list is not random: actives were taken first. Their share in the collection is about 5.4%.
# FMDV inh: foot and mouth disease virus antiviral activity. FMDV antiviral cell-based qHTS. Potency, µM (doses to about 57.9 µM), without a hit: at the top dose activity change, negative = inhibition, most hits filed as inhibitors. 1.2% of 410,000 active. AID 1159524; calls by dose curve; tested in HEK293T cells; further: read-out not given here; nearly all actives have a fitted effect of over 45% in size
# Vaccinia Venus: inhibitors of vaccinia virus (Venus reporter) | Vaccinia virus Venus reporter expression, fluorescence | Potency, µM (titrated, usually from 36.5 µM), for inactives: top-dose activity change, negative = inhibition, hits mostly inhibitors | 0.46% of 330,000 active | AID 720580; calls by dose curve; tested in A549 cells; further: nearly all actives have a fitted effect of over 30% in size
# Sm TGR inh: S. mansoni TGR enzyme inhibition; Q962Y6; purified TGR, DTNB reduction, TNB absorbance 405 nm; Potency, µM (highest dose often 114 µM), inactives show top-dose activity change, negative = inhibition, usual class: inhibitors; 3% of 360,000 active; AID 485364; active means well fitted inhibition curve with a large enough effect; inconclusive means small, poorly fitted or top-dose-only effect; inactive means no such curve, though single readings can be large or run the other way; further: nearly all actives have a fitted effect of over 60% in size
#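 Kinetic colorimetric format: TGR-catalysed, NADPH-driven DTNB reduction monitored via TNB absorbance. Enzyme dispensed at 20 nM; compound exposure 15 min at room temperature before reaction start.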
# MARV entry inh: blocks Marburg virus binding to or entry into cells | Potency, µM (series often up to 37.8 µM), for inactives: top-dose activity change, negative = inhibition, actives largely listed as inhibitors | Marburg virus pseudotyped entry inhibition, cell reporter | 1.8% of 300,000 active; calls by dose curve; tested in HEK293 cells
# VACV mCherry inh: vaccinia inhibition (mCherry reporter); 0.63% of 310,000 active; Vaccinia virus mCherry reporter infection, fluorescence; Potency, µM (series often up to 36.5 µM), inactives show at the top dose activity change, negative = inhibition, actives largely listed as inhibitors; calls by dose curve; tested in A549 cells; further: nearly all actives have a fitted effect of over 35% in size
# Lassa entry inh: blocks Lassa virus binding to or entry into cells. 1.2% of 300,000 active. Lassa virus pseudotype entry inhibition, cell reporter. Potency, µM (highest dose often 37.9 µM), inactives show at the highest dose activity change, negative = inhibition, usual class: inhibitors; calls by dose curve; tested in HEK293 cells; further: nearly all actives have a fitted effect of over 50% in size
# The depositor's hits bear a star; i = inactive; u = inconclusive; x = not tested or not shown; [ ] = another dose, or the depositor's remark. On the % scale 0 is the no-effect control and ±100 the full control effect; potency means the concentration at half of the fitted maximal effect.
SMILES,FMDV inh,Vaccinia Venus,Sm TGR inh,MARV entry inh,VACV mCherry inh,Lassa entry inh
CSCCC(NC(=O)c1ccccc1)C(=O)N1CC=C(c2ccccc2)CC1 (configuration not stated),9%,-18%,-5%,u,-4%,11µM*
COc1ccc(N2CCN(c3nc(NCCc4ccc(OC)c(OC)c4)nc(OC)n3)CC2)cc1,25µM*,u,-30%,u,-27%,u
Cc1cccc2cc(C(c3nnnn3C(C)(C)C)N3CCN(C(=O)c4ccco4)CC3)c(=O)[nH]c12 (configuration not stated),x,-10%,-6%,-18%,-20%,11%
CCOC(=O)N1CCN(Cc2ccc3c(c2)CN(C(=O)c2ccc4ncccc4c2)CCO3)CC1,28µM*,-23%,x,x,-21%,x
COc1ccccc1NC(=O)Cn1c(=O)n(Cc2ccccc2)c(=O)c2c1c1cc(C)ccc1n2C,-3%,-13%,-8%,x,-18%,5%[46.1 µM]
C/C(=N\NC(=O)c1cc(-c2cccnc2)nc2ccccc12)c1ccc(O)cc1O,-14%,u,-10%,7.1µM*,11µM*,6.3µM*
Oc1cc(-c2nc3ccccc3s2)cc2c1OCCN(Cc1cn[nH]c1-c1ccc(Cl)cc1)C2,10%,-10%,x,x,-22%,x
O=C(/C=N\O)NCCCN1CCOCC1,x,x,x,-36%,x,x
Cc1oc(-c2ccccc2NC(=O)c2ccccc2)nc1CNC(=O)c1c(-c2ccccc2)noc1C,3%,-16%,x,x,-19%,x
N#Cc1c(NC(=O)/C=C/C(=O)O)sc2c1CCN(Cc1ccccc1)C2,2%,x,25µM*,x,x,x
CCS(=O)(=O)N1CCN(c2ncnc3sc(C)c(C)c23)CC1,-8%,-2%,x,u,-10%,7%[46.1 µM]
O=C(Cn1cc2ccccc2n1)N1CCOc2ccc(C(O)C3CCCCC3)cc2C1 (configuration not stated),-13%,-8%,x,x,-21%,x
CCc1ccccc1Nc1cc(C(=O)NC(C)c2ccccc2)c2ccccc2n1 (configuration not stated),3%,-13%,8%,u,-17%,u
O=C(c1cnccn1)N1CCCC(N2CCN(c3cccc(Cl)c3)CC2)C1 (configuration not stated),7%,-6%,89µM*,15%,-14%,4%
CC(C)(C)C1=CC(=Nc2ccccc2N)C=C(C(C)(C)C)C1=O,u,-9%,2%,u,-15%,-23%
O=C(O)CCc1ccc(-c2ccccc2)n1NC(=O)c1ccco1,-9%,-4%,u,19%,x,11%
COc1cccc(C(=O)Nc2ccc(N3CCN(C(=O)c4cccs4)CC3)cc2)c1,32µM*,u,5%,u,u,u
CN(Cc1ccccc1)C(=O)CCS(=O)(=O)c1ccc2c(c1)n(C)c(=O)c(=O)n2C,-27%,2%,22µM*,1%,0%,x
Cc1cccc(C2=Nc3ccccc3N=C(c3cc(Cl)ccc3O)C2)c1,-26%,-1%,-5%,x,-10%,11%[46.1 µM]
Oc1ccc(Br)cc1-c1n[nH]c(=S)n1Cc1ccccc1,-10%,-26%,1%,7%[46.1 µM],i,3%[46.1 µM]
Cc1nn(CC(=O)Nc2ccc3c(c2)nc(CCN2CCCCC2)n3C)c(=O)c2ccccc12,-23%,x,1%,u,x,20%
CC1(c2ccccc2)CC(C)(C)N(C(=O)C2CCCO2)c2ccccc21 (configuration not stated),x,-20%,-11%,18µM*,-1%,-7%
CCOc1cccc(C(=O)NC(=S)Nc2ccccc2)c1,17%,-5%,40µM*,u,-17%,u
CCOc1cc(CNc2ccc(N3CCCCC3)cc2)cc(Br)c1OCC(=O)NC(C)(C)C,32µM*,5%,-17%,-30%,-8%,-13%
FC(F)(F)c1nc(-c2cccs2)ncc1-c1nnnn1-c1ccc(Cl)cc1,11µM*,x,-7%,u,x,16µM*
COc1cccc(-c2cc(=O)c3cc(NC(=O)c4ccccc4)ccc3[nH]2)c1,-20%,u,-11%,-33%,-13%,u
CCN(c1cccc(C)c1)S(=O)(=O)c1nnc(NC(=O)c2cccs2)s1,37%,-5%,10%,x,-3%,10µM*

# Compound activity (PubChem)
